DRD3 agonist – qHTS of D3 Dopamine Receptor Agonist: qHTS. D(3) dopamine receptor (Homo sapiens), P35462. D3R DiscoveRx beta-arrestin cells, luminescence, 90 min. max activation, %. 410,000 compounds, 0.58% hits; in the data active = max activation above about 30%; note: 0% is about no effect
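Agonist-mode cell screen: cells plated at 1500/well and incubated overnight at 37 °C, then exposed to library compounds for 90 min at 37 °C. Detection reagent was added for 30–60 min at room temperature, and luminescence was read.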
DT40 TDP1 no CPT – qHTS for Inhibitors of human tyrosyl-DNA phosphodiesterase 1 (TDP1): qHTS in cells in absence of CPT; 420,000 compounds, 15% hits; Potency, µM (highest dose often 46.2 µM), inactives show at the top dose activity change, negative = growth inhibition, usual class: inhibitors; DT40 Tdp1-/- hTDP1 cells, no CPT, ATP luminescence, 48 h; AID 686978, 2013; note: potency is the fitted concentration of half-maximal effect; % is set by controls: 0 for no effect and ±100 for the full control effect; nearly all actives have a fitted effect of over 55% in size
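Compound effects on proliferation are scored in DT40 Tdp1-/-;hTDP1 cells in the absence of CPT. ATP levels (CellTiter-Glo luminescence) are recorded after a ≥48 hr, 37 °C incubation.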
ClpP mod – qHTS Assay for Activators of ClpP | ATP-dependent Clp protease proteolytic subunit (Bacillus subtilis (strain 168)), P80244 | purified B. subtilis ClpP, FRET peptide cleavage, 20 min | Potency, µM (doses to about 57.5 µM), for inactives: top-dose activity change, negative = active | 340,000 compounds, 1.9% hits | AID 651965, 2013; active = well fitted falling curve with a large enough effect; inconclusive = small, poorly fitted or top-dose-only effect; inactive = no such curve, though single readings can be large or run the other way; note: potency is the fitted concentration of half-maximal effect; the source files actives as falling curves though it sought activators and does not explain the sign; nearly all actives have a fitted effect of over 65% in size
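FRET quenching reversal measured ClpP activation: 10 microg/mL B. subtilis ClpP at pH 8 with the FRET-FV decapeptide, read at 430 nm after 320 nm excitation. The 20-min minus 0-min signal was scaled between DMSO/no-enzyme wells and ADEP (5.8 microM final).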
IL-1B inflam inh – qHTS for Inhibitors of Inflammasome Signaling: IL-1-beta AlphaLISA Primary Screen. THP-1 LPS/ATP IL-1B secretion, AlphaLISA, 16 h; hits give low values. activity change, % at 57.5 µM. 360,000 compounds, 4.7% hits; in the data active = activity change below about -50%; inconclusive = mostly about -30% to -49%; note: % is set by controls: 0 for no effect and ±100 for the full control effect
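THP-1 cells pretreated 1 hr with compounds (up to 57.5 uM final), then stimulated with LPS (250 ng/mL final) plus ATP (1.25 mM final); secreted IL-1B measured by AlphaLISA after 16 hr, decreased signal indicating inhibition.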
DT40 TDP1 CPT – qHTS for Inhibitors of human tyrosyl-DNA phosphodiesterase 1 (TDP1): qHTS in cells in presence of CPT. chicken DT40 Tdp1-/-;hTDP1 cells + 20 nM CPT, ATP luminescence, 48 h. Potency, µM (series often up to 46.2 µM), inactives show at the top dose activity change, negative = growth inhibition, usual class: inhibitors. 420,000 compounds, 12% hits. AID 686979, 2013; note: potency is the fitted concentration of half-maximal effect; % is set by controls: 0 for no effect and ±100 for the full control effect; nearly all actives have a fitted effect of over 55% in size
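Chicken DT40 Tdp1-/- cells complemented with human TDP1, 400 cells/well, exposed to compounds plus 20 nM camptothecin for at least 48 h at 37 C; viability read as ATP content by CellTiter-Glo luminescence.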
D3 antag – qHTS of D3 Dopamine Receptor Antagonist: qHTS; D(3) dopamine receptor (Homo sapiens), P35462; D3R cells, DiscoveRx beta-arrestin luminescence, antagonist mode; hits give low values; max response, negative = inhibition, %; AID 652054, 2013; 360,000 compounds, 2.5% hits; in the data active = max response below about -50%; inconclusive = no clear call, values can overlap the other calls; note: % is set by controls: 0 for no effect and ±100 for the full control effect
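Cells plated overnight at 1500 cells/well, then exposed to library compounds with dopamine controls for 90 minutes at 37 degrees C. DiscoveRx reagent added for 30–60 minutes at room temperature; luminescence read, quantitative HTS format.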
Active calls of the source: *; ? = inconclusive; / = no result shown; [ ] = another dose, or the depositor's remark. A selection: hits, their analogues and other compounds. The true share with any hit is near 21%. Unless noted, calls come from the whole dose curve; as a rule, active = well fitted inhibition curve with a large enough effect; inconclusive = small, poorly fitted or top-dose-only effect; inactive = flat fitted curve, though single readings scatter.

SMILES	DRD3 agonist	DT40 TDP1 no CPT	ClpP mod	IL-1B inflam inh	DT40 TDP1 CPT	D3 antag
Cc1ccc(S(=O)(=O)Nc2cccc3ncccc23)s1	-25	1µM*	1%	-112*	0.92µM*	-77*
CC(=O)c1ccc(NC(=O)CC2Nc3cccc4cccc(c34)NC2=O)cc1 (stereo not given)	0	16µM*	-1%	-13	18µM*	11
O=C(Nc1ccccc1)c1ccc(=O)n(Cc2cccc(Cl)c2)c1	-10	-11%	/	-22	7%	-24
Clc1cccc(-c2nc3nc4ccccc4nc3n2Cc2ccccc2)c1	8	?	?	-11	?	15
Cc1ccc(CCNC(=O)CCCn2nc(C)c3c(C)n(-c4ccc(C)cc4)nc3c2=O)cc1	-6	?	-2%	-4	15µM*	-6
COCCNC(=O)C(c1ccc(C)o1)N(Cc1ccco1)C(=O)c1snc(C(N)=O)c1N (stereo not given)	0	-12%	?	15	-9%	-13
COc1cc2c(cc1OC)C(COc1ccc(F)cc1)N(C(=O)c1ccc(S(=O)(=O)N3CCCC3)cc1)CC2 (stereo not given)	5	?	-5%	/	?	/
COc1cc(-c2cc(OC)c3c(C)oc(C)c3c(=O)c2)ccc1OC(=O)c1ccc(C)cc1	3	5.8µM*	0%	/	5.2µM*	/
Cc1ccc(C(=O)O)cc1NC(=S)NC(=O)c1ccc([N+](=O)[O-])c(C)c1	-27	3%	-1%	50	1%	?
CCOC(=O)Nc1sc(C)nc1-c1ccccc1	9	-4%	-2%	-6	10%	19
COC(=O)C1=C(C(=O)OC)[N+]2=C3N(C(=O)NC2(C)C)[C@H](CO)C[C@@]32c3ccccc3N(Cc3ccccc3)[C@@H]12	-37	?	-1%	-25	1%	-4
COc1ccc(/C(C)=N/Nc2nccnc2Cl)cc1	-9	-9%	-2%	-52*	-16%	?
COc1ccc(C(CNC(=O)C(C)c2ccc3cc(OC)ccc3c2)N(C)C)cc1 (stereo not given)	-12	?	/	-21	-25%	-76*
Cc1cccc(NC(=O)COc2ccc(/C=C\c3[nH]c(=O)[nH]c(=O)c3[N+](=O)[O-])cc2)c1	-7	-26%	/	11	10%	3
Cc1ccc(-c2cc(C(F)F)n3ncc(C(=O)Nc4c(C)nn(Cc5c(Cl)cccc5Cl)c4C)c3n2)cc1	2	15µM*	1%	-7	10µM*	14
CC(=O)c1ccc(N2CCN(C(=O)/C=C/c3ccc4ccccc4n3)CC2)cc1	4	15µM*	-5%	53	?	-1
CCOc1ccc(-n2ccnc(SCC(=O)Nc3ccc(OC)cc3OC)c2=O)cc1	-6	23µM*	7%	-10	21µM*	-15
Cc1ccc(SC2=C(N(C)C)C(=O)c3ccccc3C2=O)cc1	-7	5.2µM*	1%	-64*	4.6µM*	0
CCOc1ccc(S(=O)(=O)N2CCCCC2)cc1NC(=O)c1ccccc1	8	?	/	-1	-4%	1
COc1ccc(NC(=O)CS(=O)(=O)c2cn(CC(=O)N3CCOCC3)c3ccccc23)cc1	-7	-5%	/	-1	4%	?
COc1ccc(C(=O)NCCC(=O)N2CCC3(CC2)NCCc2[nH]cnc23)cc1	5	-25%	1%	5	?	0
COc1cc(OC)cc(C(=O)N2CCC(N3CCN(c4ccccc4OC)CC3)CC2)c1	0	?	1%	2	-29%	-53*
Cc1ccc(C)c(SCC(=O)N(C)CC(=O)Nc2ccc(N3CCOCC3)cc2)c1	-4	-20%	/	-2	-18%	12
CC(=O)c1cc2c(ccc3ccccc32)oc1=O	-8	12%	-1%	-21	23%	-27
O=C(Nc1ccc(F)cc1)/C(Cl)=C/c1ccccc1	-9	?	/	-2	-2%	-11
SMILES	DRD3 agonist	DT40 TDP1 no CPT	ClpP mod	IL-1B inflam inh	DT40 TDP1 CPT	D3 antag
CSc1ccc(CN2CCCC(CNC(=O)c3ccc(F)cc3)C2)cc1 (stereo not given)	-16	10%	/	-15	8%	-24
COC(=O)c1ccc(Cn2c(=O)cc(C)c3c(C)nn(C)c32)cc1	37*	16µM*	-9%	/	10µM*	/
Cc1ccccc1OCCCn1c(CO)nc2ccccc21	-1	18µM*	-5%	3	?	2
O=Cc1c(Sc2ccccn2)nc2ccccn2c1=O	3	?	-2%	-86*	?	-52*
COc1ccccc1N1CC(C)(C)C(=O)N(C(=O)c2c(F)cccc2Cl)C1=S	2	?	/	19	8%	2
O=C1CC(c2ccccc2)Sc2ccccc2N1Cc1ccc(F)cc1 (stereo not given)	2	/	0%	/	/	/
Cc1cc(C)n(-c2nnc3n2N=C(c2c[nH]c4ccccc24)CS3)n1	0	15µM*	-1%	-10	21µM*	0
COC(=O)c1ccccc1OCc1cc(=O)oc2ccc(C)cc12	-4	-10%	-7%	25	-8%	3
Cc1[nH]n(-c2nc(-c3ccc(Cl)cc3)cs2)c(=O)c1N=Nc1ccc(O)cc1	-11	5.8µM*	/	-51*	2.6µM*	8
O=Cc1ccc(OC2OCCOC2Oc2ccc(C=O)cc2)cc1 (stereo not given)	-20	?	0%	-13	?	-10
CC(C)c1ccc(/C=c2\sc3nc(-c4ccncc4)nn3c2=O)cc1	3	12µM*	-1%	6	?	-14
O=C(CN1C(=O)C(=O)N(C2CCCC2)C1=O)Nc1ccc(F)cc1F	1	-2%	/	30	0%	7
C=CC(=O)N1C/C(=C/c2ccc(F)cc2)C(=O)/C(=C\c2ccc(F)cc2)C1	-5	-104%	-1%	-84*	0.82µM*	-61*

High-throughput results: PubChem, National Center for Advancing Translational Sciences (NCATS)
